From PubChem BioAssay (Tox21) come the findings set out here.

The source made the active and inactive calls. A call without a number means that no potency is given here. Calls come from the whole dose curve.

In this experiment the target is Estrogen receptor (Homo sapiens) (UniProt P03372). Description: qHTS assay to identify small molecule agonists of the estrogen receptor alpha (ER-alpha) signaling pathway in the presence of an antagonist (AID 1259383). Note: top concentration of the series differs between compounds; nearly all actives have a fitted effect of over 15% in size. Conditions: VM7Luc4E2 cells, ERE-luciferase, +ICI-182,780, 22 h; series mostly up to 92.4 µM; activation: at the top concentration. From the text: National Center for Advancing Translational Sciences [NCATS] NIH Chemical Genomics Center [NCGC] U.S. Environmental Protection Agency [EPA] National Institutes of Environmental Health Sciences [NIEHS] National Toxicology Program [NTP] Assay overview: Estrogen receptor (ER), a member of nuclear hormone receptor plays an important role in development, metabolic homeostasis and reproduction. Two subtypes of ER, ER-alpha and ER-beta, have similar expression patterns with some uniqueness in both types. Endocrine disrupting chemicals (EDCs) and their interactions with steroid hormone receptors like ER causes disruption of normal endocrine function. Therefore, it is important to understand the effect of environmental chemicals in ER signaling pathway. For identifying ER agonists, VM7Luc4E2 cell line has been used in the current assay. VM7Luc4E2 cell line (provided by Denison MS, University of California) endogenously expresses full-length ER-alpha and is stably transfected with a plasmid containing four estrogen responsive elements (ERE) upstream of a luciferase reporter gene. This current screening for measuring luciferase reporter gene activity using VM7Luc4E2 cells against Tox21 10K library collection is a confirmation study on agonist mode screening in presence of ER-antagonist (ICI-182,780) at 10.0nM final concentration.
Sequence of Estrogen receptor (Homo sapiens) (P03372 whole entry, looked up): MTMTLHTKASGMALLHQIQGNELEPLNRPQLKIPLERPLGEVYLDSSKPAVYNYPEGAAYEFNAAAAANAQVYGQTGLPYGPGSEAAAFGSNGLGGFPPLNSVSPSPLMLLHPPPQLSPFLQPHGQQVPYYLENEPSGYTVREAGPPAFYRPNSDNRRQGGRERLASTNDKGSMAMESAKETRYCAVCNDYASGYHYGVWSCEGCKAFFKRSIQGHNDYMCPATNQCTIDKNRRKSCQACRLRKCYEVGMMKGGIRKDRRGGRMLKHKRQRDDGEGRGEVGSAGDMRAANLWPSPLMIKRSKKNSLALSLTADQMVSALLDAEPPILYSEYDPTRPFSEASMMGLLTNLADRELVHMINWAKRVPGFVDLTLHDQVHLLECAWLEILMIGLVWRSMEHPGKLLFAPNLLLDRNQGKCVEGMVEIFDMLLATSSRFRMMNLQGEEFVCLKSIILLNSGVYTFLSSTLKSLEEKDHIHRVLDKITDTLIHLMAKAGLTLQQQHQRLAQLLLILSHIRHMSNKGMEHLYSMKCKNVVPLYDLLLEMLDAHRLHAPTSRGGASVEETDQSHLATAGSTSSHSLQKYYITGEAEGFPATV
Assay Protocol Summary: VM7Luc4E2 cells were cultured in phenol red free assay medium containing 10% charcoal stripped FBS for 5 days prior to the assay. The cells were dispensed at 4,000 cells in 4uL of assay medium per well into white wall/solid-bottom 1536-well plates (Corning Life Sciences, Corning, NY) using a Multidrop Combi (Thermo Fisher Scientific Inc., Waltham, MA) dispenser. After the assay plates were incubated at 37C and 5% CO2 for 24hr, 1uL of 10.0nM (final concentration) ICI-182,780 or assay buffer was added using two separate tips of Flying Reagent Dispenser (FRD, Aurora Discovery, San Diego, CA). Then 23nL of compounds dissolved in DMSO at 15 concentrations and positive controls or DMSO only was transferred to the assay plates by a Pintool station (Wako, San Diego, CA). The assay plates were incubated at 37C and 5% CO2 for 22hr. For luciferase read, 4uL/well ONE-Glo reagent (Promega Corporation, Madison, WI) was added to each well using FRD and after 30min incubation at room temperature, luminescence signal was measured on ViewLux plate reader (PerkinElmer, Shelton, CT).
(qHTS replaces the single test concentration by a dilution series.)
Regarding `Nc1ccc2c(c1)C(=O)c1ccccc1C2=O`, the “activation” value is 5.7% (inactive). Regarding `Cc1ccc([N+](=O)[O-])c(C)c1`, the Potency result is “inactive”.

Turning to `CC(C)=CCO`, the Potency entry is “inactive”.

In the case of `CC1(C)C(C=C(Cl)Cl)C1C(=O)OCc1cccc(Oc2ccccc2)c1` (stereo not given), the Potency result is “inactive”.

As for `CCc1cccc2c3c([nH]c12)C(CC)(CC(=O)O)OCC3` (stereo not given), the Potency entry is “inactive”. The same measure, in the same setting: then `CCO[Si](CCCNC(N)=O)(OCC)OCC`, with “inactive”; and `C1CN(SSN2CCOCC2)CCO1`, with “inactive”; and `NCCOCCO`, with “inactive”. Regarding `O=C(O)c1cc(=O)[nH]c(=O)[nH]1`, the Potency entry is “inactive”. Same read-out and setting: then `O=S1(=O)CCCO1`, with “inactive”; and `C/C=C/C(=O)N(CC)c1ccccc1C`, with “inactive”; and `CC(=O)Nc1ccc2c(c1)Cc1cc(NC(C)=O)ccc1-2`, with “inactive”.

As for `CN(C)/N=N/c1nc[nH]c1C(N)=O`, the Potency result is “inactive”. The same measure, in the same setting: for `c1ccc2c(c1)ccc1ncccc12` the value was “inactive”. Still for that read-out and setting: then `CC(=O)O[C@]1(C(C)=O)CC[C@H]2[C@@H]3C=C(C)C4=CC(=O)CC[C@]4(C)[C@H]3CC[C@@]21C`, with “inactive”; and `CCCCCCCCCCCCO`, with “inactive”. The same measure, in the same setting: then `C=C[C@@]1(C)CC(=O)[C@]2(O)[C@@]3(C)[C@@H](O)CCC(C)(C)[C@@H]3[C@H](O)[C@H](OC(C)=O)[C@@]2(C)O1`, with “inactive”; and `CC(=O)Oc1c(C)c(C)c2c(c1C)CC[C@@](C)(CCC[C@H](C)CCC[C@H](C)CCCC(C)C)O2`, with “inactive”.

`COc1ccc2nc(N)sc2c1`: the Potency entry was “inactive”. Regarding `Cc1ccc(C(C)(C)C)cc1`, the Potency result was “inactive”.

With `CC(=O)[C@H]1CC[C@H]2[C@@H]3CC=C4C[C@@H](O)CC[C@]4(C)[C@H]3CC[C@]12C`, the Potency result is “inactive”. As to `O=C(O)CCCC(=O)O`, the “activation” value is -0.302% (inactive).

As for `O=C(O)COCCN1CCN(C(c2ccccc2)c2ccc(Cl)cc2)CC1` (stereo not given), the Potency entry is “inactive”.

For the compound `c1ccc2cc3ccccc3cc2c1`, the Potency result is “inactive”.

For the compound `Nc1cc(Cl)c(N)c(Cl)c1`, the Potency entry is “inactive”. The same measure, in the same setting: for `CC(C)[N+](C)(CCOC(=O)C1c2ccccc2Oc2ccccc21)C(C)C` the value was “inactive”; for `COC(=O)c1ccc(C)cc1`, “inactive”; for `CC(=O)Oc1ccc(C(c2ccc(OC(C)=O)cc2)c2ccccn2)cc1`, “inactive”.

Turning to `ClC/C=C/CCl`, the Potency result is “inactive”. Regarding `c1ccc2ncccc2c1`, the Potency entry is “inactive”. Take `Cc1ccc(S(=O)(=O)O)cc1C`: the Potency result was “inactive”. Consider `CCOC(=O)C(C)Oc1ccc(Oc2cnc3cc(Cl)ccc3n2)cc1` (stereo not given), for which the Potency entry is “inactive”.

Consider `Nc1cc([N+](=O)[O-])ccc1C(=O)O`, for which the Potency entry is “inactive”. The same measure, in the same setting: then `CC(=O)O[C@]1(C(C)=O)CC[C@H]2[C@@H]3C=C(Cl)C4=CC(=O)CC[C@]4(C)[C@H]3CC[C@@]21C`, with “inactive”; and `Cc1ccc(S(=O)(=O)NCl)cc1`, with “inactive”; and `CN(Cc1cnc2nc(N)nc(N)c2n1)c1ccc(C(=O)N[C@@H](CCC(=O)O)C(=O)O)cc1`, with “inactive”.

With `NCCN`, the Potency entry was “inactive”. Still for that read-out and setting: then `COC(=O)CC(=O)OC`, with “inactive”; and `Oc1c(Cl)ccc(Cl)c1Cl`, with “inactive”.

On to `CNC[C@H](O)c1ccc(O)c(O)c1`, for which the Potency result is “inactive”.
